Source: PubChem BioAssay (NCI)
About 83,000 compounds went through this panel and 20% of them were active in at least one assay; those are over-represented in the sample as a whole.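 Interpretation: 100, growth as untreated; towards 0, rising growth inhibition; 0, no net growth; 0 to -100, cell death. Compounds scoring below 10 were considered active.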 Values without a mark were called inactive. Activity calls are given as the source filed them.

The molecules below were run on HCT-15 colon (assay: NCI-60 one-dose screen, 48 h (100 = growth as untreated, 0 = no growth, -100 = all killed)). Conditions: 10 µM unless noted.

Structure (SMILES) | growth
NC(CSC(c1ccccc1)(c1ccccc1)c1ccc2c(c1)OCO2)C(=O)O (centres undefined) | 25.4%
Cn1ccnc1C(=O)/C=C/c1ccc(C(=O)Nc2ccc(F)cc2)cc1 | 0.589% (active)
C=CCn1c(SCC(=O)Nc2ccc(C(=O)/C=C/c3ccc(OC)cc3)cc2)nnc1-c1ccccc1 | 83.4%
COc1ccccc1NC(=O)c1ccc(/C=C/C(=O)c2nccn2C)cc1 | -30.3% (active)
CCC/C(=N\NC(N)=O)C(OC)OC | 105%
O=C1c2cccnc2C(=O)c2c1c(C(=O)OCCCN1CCCCC1)c1ccccn21 | -55.5% (active)
O=C1CC2C=CCN2C=C1NC(=O)C1CCCCC1 (centres undefined) | 98%
O=C(Nc1ccccc1)c1sc(-c2ccccc2)cc1O | 97.4%
O=C1/C(=C/c2cccc([N+](=O)[O-])c2)COc2ccc(O)cc21 | -9.57% (active)
COc1cc2c3c(c1O)-c1ccccc1[C@@H]1OC(=O)N(CC2)[C@H]31 | 100%
COC(c1ccc2ccccc2c1)C(C)C(F)F (centres undefined) | 112%
Nc1ncnc2c1c(-c1ccc(Oc3ccccc3)cc1)nn2CC1SSCC1O (centres undefined) | 65.3%
C/C(=C(\c1ccc(OCCN2CCCCCC2)cc1)c1ccc(OC(=O)Cc2ccccc2)cc1)c1ccc(Cl)cc1 | -15.5% (active)
Cc1cc2oc(=O)cc(CP(=O)(O)O)c2cc1O | 96%
CCOC(=O)n1cc(-c2nonc2-c2cn(C)c3ccccc23)c2ccccc21 | 31.2%
Cc1cc(C)cc(Nc2ccc([N+](=O)[O-])c(NCCN3CCOCC3)n2)c1 | 11.5%
COc1ccccc1-n1c(-c2cc(O)ccc2C)cn2c3c(=O)[nH]c(=O)n(C)c3nc12 | 85.8%
O=c1oc2c(cnc3ccccc32)cc1-c1cccs1 | 112%
CCCCCCCCCCCCCCCCCCOc1ccccc1CC(=O)OCC[N+]1(C)CCOCC1 | 90%
COc1cc(C#Cc2ccc(=O)oc2C#Cc2ccccc2)cc(OC)c1OC | 61.4%
CCC(C)Nc1ccc(NC(C)CC)cc1 (centres undefined) | 97.7%
C#CCn1cnc2c(Nc3cccc(NC(=O)CCl)c3)ncnc21 | 23.4%
CC[C@H](CC[C@@H](C)[C@H]1CC[C@H]2[C@@H]3CC[C@@H]4CC(=O)/C(=C\c5ccncc5)C[C@]4(C)[C@H]3CC[C@]12C)C(C)C | 102%
COc1ccc2nc3ccccc3c(NCc3ccc(F)cc3)c2c1 | 4.11% (active)
COc1ccc(Cl)cc1Nc1nc(C(F)(F)F)ccc1C(=O)N/N=C/c1ccccc1Cl | 0.947% (active)

These molecules were tested on HT29 colon in the same assay as above. Conditions: 10 µM unless noted.

Structure (SMILES) | growth
CC(=O)N/C(=C1/OC(C(O)C(O)C(O)CO)CN1C)[P+](c1ccccc1)(c1ccccc1)c1ccccc1 (centres undefined) | 115%
COc1ccc(/C=C/C(=O)c2ccc(Nc3nc(Nc4ccc(F)cc4)nc(Nc4ccc(Cl)cc4)n3)cc2)cc1 | 94.1%
COc1ccc(C2=NN(C(=O)c3cc(OC)c(OC)c(OC)c3)C(c3ccc(N(C)C)cc3)C2)cc1 (centres undefined) | 19.1%
O=C1NC(=C(Cl)Cl)/C(=N/S(=O)(=O)NCCc2c[nH]c3ccccc23)N1 | 15%
COc1ccc(C/C(C)=C(\c2ccc(O)cc2)c2ccc(OCCN3CCCC3)cc2)cc1 | 88.4%
CCOC(=O)NN1CC(O)=C(c2nc(-c3ccc(Br)cc3)cs2)C1=N | 108%
COC(=O)/C(CCC=C(C)C)=C1\[C@@H](OC(C)=O)C[C@@]2(C)[C@H]1CC(=O)[C@H]1[C@@]3(C)CCC(N4CCCC4)[C@@H](C)[C@@H]3CC[C@@]12C (some centres undefined) | 68.2%
Nc1c(C(=O)Nc2ccccn2)sc2nc3c(cc12)C(O)CCC3 (centres undefined) | 11.8%
COc1ccc2nc3cc(Cl)ccc3c(NCCN)c2c1 | -42.5% (active)
Cc1cc2nc3c4ccccc4n(CCN(C)C)c3nc2cc1C | 8.23% (active)
Cc1ccc(C)n1/C=C/n1c(C)ccc1C | 102%
Cc1c2ccccc2nc2c1ccc1cccnc12 | 70.9%
CN1CCN(Cc2ccc(NC(=O)c3cncc(C#Cc4cncc5ncccc45)c3)cc2C(F)(F)F)CC1 | -4.72% (active)
CCNC(=O)Oc1ccc(/C(=C(/C)Cc2ccc(OC)cc2)c2ccc(OCCN3CCCCCC3)cc2)cc1 | 2.15% (active)
NC(CSC(c1ccccc1)(c1ccccc1)c1ccc2c(c1)OCO2)C(=O)O (centres undefined) | -5.15% (active)
Cn1ccnc1C(=O)/C=C/c1ccc(C(=O)Nc2ccc(F)cc2)cc1 | 9.78% (active)
C=CCn1c(SCC(=O)Nc2ccc(C(=O)/C=C/c3ccc(OC)cc3)cc2)nnc1-c1ccccc1 | 85.3%
COc1ccccc1NC(=O)c1ccc(/C=C/C(=O)c2nccn2C)cc1 | -52.6% (active)
CCC/C(=N\NC(N)=O)C(OC)OC | 97.8%
O=C1c2cccnc2C(=O)c2c1c(C(=O)OCCCN1CCCCC1)c1ccccn21 | -24.2% (active)

Structure (SMILES) | growth
O=C1CC2C=CCN2C=C1NC(=O)C1CCCCC1 (centres undefined) | 97.7%
O=C(Nc1ccccc1)c1sc(-c2ccccc2)cc1O | 107%
O=C1/C(=C/c2cccc([N+](=O)[O-])c2)COc2ccc(O)cc21 | 3.32% (active)
COc1cc2c3c(c1O)-c1ccccc1[C@@H]1OC(=O)N(CC2)[C@H]31 | 106%
COC(c1ccc2ccccc2c1)C(C)C(F)F (centres undefined) | 98.2%
Nc1ncnc2c1c(-c1ccc(Oc3ccccc3)cc1)nn2CC1SSCC1O (centres undefined) | 39.2%
C/C(=C(\c1ccc(OCCN2CCCCCC2)cc1)c1ccc(OC(=O)Cc2ccccc2)cc1)c1ccc(Cl)cc1 | -8.13% (active)
Cc1cc2oc(=O)cc(CP(=O)(O)O)c2cc1O | 106%
CCOC(=O)n1cc(-c2nonc2-c2cn(C)c3ccccc23)c2ccccc21 | 12.8%
Cc1cc(C)cc(Nc2ccc([N+](=O)[O-])c(NCCN3CCOCC3)n2)c1 | 13.4%
COc1ccccc1-n1c(-c2cc(O)ccc2C)cn2c3c(=O)[nH]c(=O)n(C)c3nc12 | 32%
O=c1oc2c(cnc3ccccc32)cc1-c1cccs1 | 111%
CCCCCCCCCCCCCCCCCCOc1ccccc1CC(=O)OCC[N+]1(C)CCOCC1 | 47.9%
COc1cc(C#Cc2ccc(=O)oc2C#Cc2ccccc2)cc(OC)c1OC | 43.4%
CCC(C)Nc1ccc(NC(C)CC)cc1 (centres undefined) | 71.5%
C#CCn1cnc2c(Nc3cccc(NC(=O)CCl)c3)ncnc21 | 26.9%
CC[C@H](CC[C@@H](C)[C@H]1CC[C@H]2[C@@H]3CC[C@@H]4CC(=O)/C(=C\c5ccncc5)C[C@]4(C)[C@H]3CC[C@]12C)C(C)C | 103%
COc1ccc2nc3ccccc3c(NCc3ccc(F)cc3)c2c1 | 0.209% (active)
COc1ccc(Cl)cc1Nc1nc(C(F)(F)F)ccc1C(=O)N/N=C/c1ccccc1Cl | 9.32% (active)
